D2 ag-1 – Beta-Arrestin HTS for Positive Allosteric Modulators of the Human D2 Dopamine Receptor: Agonists; hit rate 0.084% among 360,000; activation, % (test concentration not listed); D(2) dopamine receptor (Homo sapiens), P14416; AID 624465, 2012; DiscoveRx PathHunter D2 beta-arrestin, luminescence, 90 min; 100% = 57 uM dopamine signal; in the data active means activation above about 40%; inconclusive means between about 15% and that limit
Target sequence (P14416 whole entry, looked up): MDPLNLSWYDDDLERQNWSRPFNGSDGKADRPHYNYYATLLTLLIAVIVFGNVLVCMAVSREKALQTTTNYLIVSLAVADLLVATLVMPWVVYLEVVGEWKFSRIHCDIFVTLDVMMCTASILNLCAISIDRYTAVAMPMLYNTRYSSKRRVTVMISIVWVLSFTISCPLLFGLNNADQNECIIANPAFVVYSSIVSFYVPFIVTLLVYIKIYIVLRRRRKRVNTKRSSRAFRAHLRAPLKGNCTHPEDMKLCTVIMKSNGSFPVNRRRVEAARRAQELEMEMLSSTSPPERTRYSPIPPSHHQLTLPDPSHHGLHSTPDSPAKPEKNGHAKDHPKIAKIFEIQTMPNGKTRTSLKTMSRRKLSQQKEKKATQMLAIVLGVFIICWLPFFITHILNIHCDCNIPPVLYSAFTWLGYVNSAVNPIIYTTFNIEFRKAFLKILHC
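Agonist mode: compounds alone added to overnight-plated D2 PathHunter cells for 90 min at 37 C, with 57 uM final dopamine (EC100) defining full response. Beta-arrestin recruitment detected by chemiluminescent reagent, read after 1 h at ambient temperature.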
D2 ag-2 – HTS Assay for Allosteric Agonists of the Human D2 Dopamine Receptor: Primary Screen for Agonists; hit rate 0.53% among 340,000; D(2) dopamine receptor (Homo sapiens), P14416; HEK293 T-REx D2 cells, calcium flux agonist mode; activation, % at 2 µM;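 active means activation over 3 SD above normal in the single-dose calcium agonist read, cut at about 30% in these data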; further: 0% is about no effect
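HEK293 Trex D2 cells, tetracycline-induced, o/n 30 C 5% CO2; no-wash Ca dye, RT 30–90 min; 10-cycle baseline, 23 nl cpd added, kinetic Ca read 180 s; agonist hits = positive Ca response.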
D2 antag – HTS Assay for Allosteric Antagonists of the Human D2 Dopamine Receptor: Primary Screen for Antagonists | HEK293 TREx D2 cells, calcium flux, dopamine EC80 | inhibition, % at 10 µM | hit rate 2% among 340,000; in the data active means inhibition above about 30%; inactive means below that, where a call was filed; further: 0% is about no effect
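Tetracycline-induced HEK293 TREx cells expressing D2 receptor forced-coupled to calcium signalling, loaded with no-wash calcium dye. Compounds added and calcium flux read 180 s, then dopamine added at EC80 and read a further 180 s.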
D2 PAM-1 – Beta-Arrestin HTS for Positive Allosteric Modulators of the Human D2 Dopamine Receptor: Potentiators | D(2) dopamine receptor (Homo sapiens), P14416 | DiscoveRx D2 beta-arrestin cells, luminescence, 90 min; 100% = 57 uM dopamine signal | potentiation, % (test concentration not listed) | hit rate 0.23% among 360,000 | AID 624464, 2012; in the data active means potentiation above about 50%; inconclusive means mostly about 30% to 49%
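PathHunter beta-arrestin assay in DiscoveRx D2 cells. Compounds were added with an EC20 of dopamine (50 nM final) for 90 min at 37 deg C. Luminescence was read 1 h after detection reagent, with 57 uM dopamine as the EC100 control.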
D2 PAM-2 – HTS Assay for Positive Allosteric Modulators of the Human D2 Dopamine Receptor: Primary Screen for Potentiators | D(2) dopamine receptor (Homo sapiens), P14416 | HEK293 T-REx D2, calcium flux, EC20 dopamine potentiation | potentiation, % at 10 µM | hit rate 0.34% among 340,000 | AID 485347, 2010;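 active means potentiation over 3 SD above the plate norm, cut at about 30% in these data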; further: 0% is about no effect
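Potentiation of an EC20 dopamine calcium response is measured in a force-coupled, tetracycline-inducible Hek293 Trex D2 line. Compound-only kinetic reads over 180 s flag agonists before dopamine addition.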
Starred values were filed as active, the others as inactive; ? = inconclusive; . = no result given. Only some compounds are listed: those with a hit (about 2.4% of all), similar ones and a draw of the others.

SMILES | D2 ag-1 | D2 ag-2 | D2 antag | D2 PAM-1 | D2 PAM-2
O=C(NCCCN1CCCC1)c1[nH]c(C(F)(F)F)nc1-c1ccccc1 | 3.2 | . | . | -0.3 | .
O=C(Nc1nnc(SCc2ccc(F)cc2)s1)c1cnccn1 | -2.7 | 1.0 | 33.4* | -12.0 | 0.6
COc1ccc(/C=N/NC(=O)c2nn(-c3ccc(C)c(C)c3)c(=O)c3ccccc23)cc1 | -4.1 | 0.6 | 44.7* | 4.8 | 6.5
CCn1c2ccccc2c2cc(CNCc3ccc(OC)cc3OC)ccc21 | 3.2 | 8.0 | 35.0* | -2.7 | -27.6
CN(Cc1ccccc1)C(=O)Nc1ccc2c(c1)N(C)C(=O)c1ccccc1S2 | . | 3.3 | . | . | -3.9
COC(=O)c1[nH]c2ccc(Cl)cc2c1NC(=O)C1CC1 | 1.3 | -0.3 | -13.6 | -3.6 | -1.7
Cc1ccc(Sc2ccc(N3CCC(C(=O)Nc4ccc(Cl)cc4)CC3)nn2)cc1 | . | 0.1 | . | . | -6.2
COc1cc(C(=O)NCCC2=CCCCC2)ccc1OCc1c(C)noc1C | -7.6 | -0.4 | 31.6* | -2.6 | -9.7
CSc1nn(Cc2ccc(F)cc2)c(N)c1S(=O)(=O)c1ccc(Cl)cc1 | . | 0.6 | . | . | 4.0
NC(=O)c1ccccc1NC(=O)CC12CC3CC(CC(Br)(C3)C1)C2 | -0.9 | 5.4 | -4.7 | -5.5 | 36.3*
O=C1CN(C(=O)COC(=O)c2cccs2)c2ccccc2N1 | -5.3 | -1.0 | 16.4 | -0.5 | 16.0
O=C(O)c1nn(CCOc2c(Cl)cccc2Cl)c(=O)c2ccccc12 | 3.0 | -0.9 | 4.1 | -1.7 | 44.9*
CCOc1cc(C=O)ccc1OCCSc1ccc(C)cc1 | -3.5 | 0.7 | 39.6* | 2.2 | -8.3
COCCNC(=O)CCCn1c(=O)[nH]c2ccsc2c1=O | . | -0.1 | . | . | -0.6
O=C(NCc1ccc(Cl)cc1)C1CCCN(c2ncnc3onc(-c4ccc(F)cc4)c23)C1 (centres undefined) | . | -1.1 | . | . | -3.7
COc1cc(OC)cc(C(=O)NC(=S)Nc2ccc(NC(=O)c3ccco3)cc2)c1 | 1.1 | 2.4 | -1.0 | 11.7 | 37.5*
COc1ccc2c3c(cccc13)OC2=O | 0.4 | -0.7 | 4.6 | -0.6 | 8.9
CCOC(=O)c1sc(NC(=O)c2ccncc2)c(C#N)c1C | 0.2 | 8.4 | -0.6 | ? | 30.8*
CCc1nnc(NC(=O)C2CCCN(c3nc(C)cc(C)n3)C2)s1 (centres undefined) | -1.6 | 3.3 | 0.0 | 3.0 | 10.9
COc1ccc(NS(=O)(=O)c2cc(C(=O)N(C)CCc3ccccn3)ccc2Cl)cc1 | 3.5 | . | . | 2.2 | .
Cc1oc2cc(O)ccc2c(=O)c1Oc1ccccc1 | -3.0 | 0.3 | 17.0 | -17.0 | 5.1
CN(CC(=O)Nc1ccc(S(=O)(=O)N2CCCC2)cc1)CC(=O)Nc1ccc(F)c(F)c1F | 0.8 | 1.8 | 12.1 | 0.0 | 5.6
CCOC(=O)c1oc2cccc(OC(C)=O)c2c1C | -5.9 | 0.7 | 36.7* | 3.2 | -7.5
CCNc1nc(CSc2ccccc2)nc2sc(C)c(C)c12 | 1.8 | -1.3 | 39.3* | -16.9 | 0.0
COc1ccc(NC(=O)c2oc3ccccc3c2NC(=O)C23CC4CC(CC(C4)C2)C3)c(OC)c1 | . | 0.5 | . | . | -0.9
SMILES | D2 ag-1 | D2 ag-2 | D2 antag | D2 PAM-1 | D2 PAM-2
O=C(NNC1=Nc2cccc3cccc1c23)c1ccc(Br)cc1 | -0.1 | 4.8 | 83.4* | -18.4 | -22.8
CC(C)(C)CC(=O)Nc1nnc(SCC(=O)NC2CCCCC2)s1 | -2.6 | 1.8 | -3.9 | -4.4 | 0.7
CCOC(=O)C1(Cc2ccccc2C(F)(F)F)CCN(CCCn2cccn2)CC1 | -2.7 | -0.2 | 47.9* | -13.6 | -21.9
COc1cc(C2CC(=O)Oc3c(C(CCN4CCN(c5ccccc5)CC4)c4ccc(N(C)C)cc4)c(OC)cc(OC)c32)cc(OC)c1OC (centres undefined) | 14.7 | 0.2 | -3.5 | -14.5 | -9.2
O=C(Nc1cc(F)ccc1F)N1CCC(CN2CCOCC2)CC1 | . | 0.8 | . | . | -13.0
COc1ccc(/C=C/C(=O)O)cc1S(=O)(=O)NCc1cccnc1 | -0.5 | 0.2 | 15.1 | 13.6 | 2.4
O=C(CCN=C1NS(=O)(=O)c2ccccc21)Nc1ccc(Cl)cc1F | 4.1 | -1.1 | 40.1* | -2.8 | -13.6
CCC(CC)C(=O)Nc1ccc(OCc2cc(=O)n3c4c(sc3n2)CCCC4)cc1 | . | -1.1 | . | . | 6.8
CN(C(=S)Nc1ccc(Oc2ccccc2)cc1)c1ccc(O)cc1 | ? | -1.4 | -8.3 | 81.9* | 10.1
Cc1ccc(S(=O)(=O)N(Cc2ccccc2)Cc2ccco2)cc1 | -4.7 | -0.2 | 32.5* | -7.3 | -10.0
COc1ccc(C(=O)NNC(=O)COc2ccc(Cl)cc2C)cc1S(=O)(=O)N1CCOCC1 | -1.6 | -0.2 | 32.6* | -12.0 | -1.9
C[C@]12c3[nH]c4ccc(Cl)cc4c3CCN1C(=O)[C@@H](CC(=O)NCCC1=CCCCC1)C[C@@H]2C(=O)N1CCOCC1 | 1.3 | . | . | . | .
CCCN(CC(=O)Nc1ccccc1C)C(=O)c1ccc(C(=O)c2ccccc2)cc1 | -2.5 | 2.0 | 42.8* | -22.0 | -2.4
CCOC(=O)CN1CC23C=CC(O2)C(C(=O)NC2CCCC2)C3C1=O (centres undefined) | 0.5 | -1.0 | -6.9 | 0.0 | 45.5*
CC1(C)CC(NC(=O)c2cc([N+](=O)[O-])cc([N+](=O)[O-])c2)CC(C)(C)N1 | 3.6 | 0.2 | 0.3 | -1.4 | -14.6
CCn1c(CN2CCCCC2)nc2cc(NC(=O)COc3ccccc3C(C)(C)C)ccc21 | . | -1.8 | . | . | -21.5
Cn1c(N)c(C(=O)/C=C/c2ccccc2)c(=O)[nH]c1=O | -1.1 | 0.8 | 53.6* | -2.0 | 4.8
CCOC(=O)c1c(C)[nH]c(N=Nc2ccc(C)cc2)c1C | -1.5 | 0.8 | -4.9 | -18.4 | 10.1
O=C(CN1CCN(c2ccc(F)cc2)CC1)N1N=CCC1c1ccccc1 (centres undefined) | 1.3 | 0.3 | 36.3* | -18.7 | 2.2
CCn1c(=O)cc(OCC(=O)N2CCN(c3cccc(Cl)c3)CC2)c2ccccc21 | . | 0.5 | . | . | -4.9
Cc1ccc(CSc2sc(C(=O)c3ccccc3)c(N)c2C#N)cc1 | -3.7 | 0.0 | 17.5 | 20.7 | -2.5
COc1ccc(N(CC(=O)Nc2cc(C)cc(C)c2)S(=O)(=O)c2ccccc2[N+](=O)[O-])c(OC)c1 | 0.8 | 0.2 | 53.4* | -3.9 | 8.9
COC(=O)c1c(-c2cccs2)csc1NC(=O)COc1ccc(C(C)C)cc1 | . | 3.4 | . | . | -2.8
